Shown are actives, neighbours in structure and some others; about 2.3% of the full set was active somewhere.
GLD-1 RNA inh: GLD-1-TGE RNA interaction inhibition (C. elegans) | purified GLD-1 + fluorescein TGE RNA, fluorescence polarization | inhibition, % at 5.96 µM | actives 0.44% (n = 320,000) | AID 2280;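 active = percent inhibition above a per-plate cutoff, the plate mean of test compounds plus 3 SD, cut at about 30% in these data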;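 note: 0% = DMSO wells with GLD-1 and probe and 100% = wells lacking GLD-1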
Target sequence (Q17339 whole entry, looked up): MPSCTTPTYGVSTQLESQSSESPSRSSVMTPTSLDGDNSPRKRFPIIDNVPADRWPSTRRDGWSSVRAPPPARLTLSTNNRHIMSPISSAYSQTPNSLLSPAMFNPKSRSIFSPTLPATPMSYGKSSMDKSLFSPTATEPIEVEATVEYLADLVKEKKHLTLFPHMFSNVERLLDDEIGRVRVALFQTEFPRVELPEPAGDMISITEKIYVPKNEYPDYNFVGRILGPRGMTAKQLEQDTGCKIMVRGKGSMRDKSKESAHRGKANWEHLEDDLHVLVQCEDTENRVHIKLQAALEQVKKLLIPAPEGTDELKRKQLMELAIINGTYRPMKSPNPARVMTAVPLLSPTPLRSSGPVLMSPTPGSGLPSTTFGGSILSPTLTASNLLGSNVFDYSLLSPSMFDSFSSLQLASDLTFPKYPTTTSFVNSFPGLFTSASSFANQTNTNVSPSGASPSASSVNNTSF
Mcl1 Noxa PPI: disrupts binding of human Mcl-1 to Noxa peptide | Q07820 | actives 1.5% (n = 220,000) | TR-FRET Mcl-1/Noxa peptide binding, 2 h | inhibition, % at 21.7 µM;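 active = compounds that cut the protein-peptide binding signal by more than 50% relative to plate controls in a single-dose test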;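 note: His-tagged Mcl-1 with rhodamine Noxa BH3 peptide and terbium anti-His antibody; 0% = Mcl-1 plus Noxa peptide wells and 100% = peptide-only wells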
Mcl1-Bid inh: disrupts binding of human Mcl-1 to Bid peptide | Q07820 | inhibition, % at 21.7 µM | TR-FRET Mcl-1/Bid-Dy647 peptide binding, 1536-well | AID 1021 | actives 0.97% (n = 220,000);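 active = compounds that cut the binding signal by more than half at the single screening dose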;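 note: His-tagged Mcl-1 with europium anti-His antibody binding Bid BH3 peptide; 0% = Mcl-1 plus peptide wells and 100% = peptide-only wells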
MCL1-BIM inh: MCL1-BIM-BH3 interaction inhibition (human); inhibition, % at 10.9 µM; actives 0.68% (n = 320,000); GST-MCL1 / FITC-Bim-BH3 fluorescence polarization; Q07820;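 active = inhibition above the mean inhibition of all tested compounds plus 3 SD, set per campaign, cut at about 40% in these data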;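 note: 0% = DMSO wells and 100% = unlabeled Bim-BH3 peptide control; higher means more loss of mP so more displacement of Bim peptide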
BCLXL inh: blocks human Bcl-xL binding to Bim BH3 peptide; Q07817; GST-Bcl-xL / FITC-Bim BH3 peptide fluorescence polarization; inhibition, % at 10.9 µM; actives 0.7% (n = 320,000);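 active = inhibition above the mean of all tested compounds plus 3 SD, cutoff set per campaign, cut at about 30% in these data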;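 note: 0% = DMSO wells and 100% = unlabeled Bim-BH3 peptide competitor; inhibitors lower millipolarization by displacing the labeled peptide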
Target sequence (Q07817 whole entry, looked up): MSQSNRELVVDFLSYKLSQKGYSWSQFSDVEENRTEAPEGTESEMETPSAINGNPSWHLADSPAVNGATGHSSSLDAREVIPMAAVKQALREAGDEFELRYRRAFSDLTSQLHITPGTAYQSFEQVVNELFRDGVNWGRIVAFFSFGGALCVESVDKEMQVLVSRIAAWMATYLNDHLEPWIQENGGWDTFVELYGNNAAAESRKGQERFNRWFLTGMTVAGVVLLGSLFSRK
Bim-Mcl-1: human Bim-Mcl-1 interaction inhibition; Q07820; Bead-based flow cytometry, Bim peptide-Mcl-1 binding; inhibition, % at 10 µM; actives 0.1% (n = 190,000); AID 1009; in the data active = inhibition above about 40%;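 note: 0% = no compound tracer wells and 100% = peptide blocker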
* hit, by the source's call; . = no result shown.

SMILES | GLD-1 RNA inh | Mcl1 Noxa PPI | Mcl1-Bid inh | MCL1-BIM inh | BCLXL inh | Bim-Mcl-1
COCCNc1nc(-c2cc(C)n(CCc3ccc(OC)cc3)c2C)cs1 | -1 | 57* | -2 | 22 | 33* | 1
CCCC(=O)C1=C(O)C(C(=O)OC)C(C)(C)CC1=Nc1ccc(N)cc1 (stereo not drawn) | 3 | 27 | -29 | 0 | 4 | 0
COc1cccc(C(=O)NNC2=CC(=O)CC(C)(C)C2)c1 | 26 | -16 | -67 | 7 | 2 | -1
CC(Sc1ccc2nnc(-c3ccc(F)cc3)n2n1)C(=O)O (stereo not drawn) | 3 | 10 | -26 | -5 | 0 | -5
Cc1ccc(-n2nc3cc(C)c(N)cc3n2)cc1 | -1 | 90* | -25 | 8 | -2 | 0
Cc1ccc2[nH]c3c(c2c1)CN(C(=O)CN1c2ccc(F)cc2CCC1C)CC3 (stereo not drawn) | 3 | 11 | -32 | -13 | -3 | 2
Cc1ccc(S(=O)(=O)N2CCN(CCOc3c(Cl)cccc3Cl)CC2)cc1C | 8 | . | . | -3 | -1 | .
Cc1cccc(C(=O)NC(=S)NNC(=O)c2ccc(Cl)cc2)c1 | 3 | 88* | -91 | -3 | 3 | 1
C=CCn1cc(/C=C/c2cc[n+](C)cc2)c2ccccc21 | 57* | . | . | 23 | 46* | .
O=C(Nc1nc(-c2cccc3ccccc23)cs1)c1ccc2c(c1)S(=O)(=O)c1ccccc1C2=O | 4 | 62* | 28 | 3 | 3 | 0
Cc1ccc(Cn2c(=S)[nH]c3ccc(N4CCOCC4)cc3c2=O)o1 | -3 | 73* | -4 | 22 | 19 | 3
O=c1c(Cl)c(Cl)cnn1Cc1nnc(-c2ccccc2Br)o1 | . | 15 | -37 | . | . | 0
O=C(NCCC1=CCCCC1)C1CCN(C(=O)c2ccc(Br)cc2)CC1 | 10 | -4 | -16 | 6 | 5 | -9
Cc1ccc(C(=O)NNC(=O)c2csc(N3CCOCC3)n2)s1 | 3 | . | . | 3 | 1 | .
COc1cc(/C=C/c2nc3ccccc3s2)cc(OC)c1O | -51 | 55* | -7 | 16 | 9 | 0
O=C(O)c1ccccc1N/N=C/C1=C(N2CCOCC2)C(=C\c2ccccc2)/CC1 | 0 | 63* | -42 | 12 | 6 | .
CC1(C)CC(=O)C(C=NCCN2CCN(CCc3ccccc3)CC2)=C(O)C1 | -2 | 14 | -8 | -15 | -10 | 51*
O=C(CC1C(=O)NCCN1Cc1ccccn1)NCCc1ccccc1F (stereo not drawn) | 21 | . | . | 34 | 30* | .
Cc1cccc(C(=O)Nc2ccc(C(=O)N/N=C/c3ccco3)cc2)c1 | 7 | . | . | 15 | 7 | .
CC(=O)c1ccc(S(=O)(=O)Nc2ccc(-c3ccc4nnc(C)n4n3)cc2)cc1 | -6 | 55* | -3 | 26 | 12 | 2
CCOCCCNC(=S)N1CCC(C(=O)c2ccc3c(c2)OCCO3)CC1 | 2 | 72* | -8 | 5 | 2 | 2
Cc1cc2ccccc2n1CCNC(=O)c1ccccc1 | 16 | 6 | -19 | 26 | 25 | 2
COc1cc(C(Nc2ccccn2)c2ccc3ccc(C)nc3c2O)cc(OC)c1O (stereo not drawn) | 11 | 93* | 11 | 38 | 18 | -2
Cc1ccc2[nH]c3c(c2c1)CN(C(=O)CN1CCN(c2cccc(C)c2C)CC1)CC3 | 31 | 7 | -8 | 25 | 38* | 0
CC1(c2cccc3ccccc23)NC(=O)N(CC(=O)NC2CCS(=O)(=O)C2)C1=O (stereo not drawn) | -12 | 16 | 98* | -8 | 0 | -4
SMILES | GLD-1 RNA inh | Mcl1 Noxa PPI | Mcl1-Bid inh | MCL1-BIM inh | BCLXL inh | Bim-Mcl-1
CCOC(=O)Cc1csc(NC(=O)c2sc3nc4ccc(CC)cc4cc3c2N)n1 | 13 | 89* | 91* | 11 | 21 | 5
Cc1nnc2ccc(-c3ccc(NS(C)(=O)=O)cc3)nn12 | 7 | 9 | -28 | 5 | 4 | 3
O=c1oc2cc(O)ccc2cc1-c1nc2c(s1)CCc1ccccc1-2 | 100* | 54* | -37 | 27 | 37* | .
CCOC(=O)c1c(NC(=O)c2cc(-c3cccc(O)c3)on2)sc(C(C)=O)c1C | 0 | 63* | 40 | 2 | 7 | -1
COc1ccc(/C=N/Nc2nn3cnnc3c3ccccc23)cc1 | 7 | 57* | 9 | 6 | 9 | .
CC(C)(C)c1cc(-c2n[nH]c(=S)n2-c2ccc(Cl)cc2)n[nH]1 | -3 | -6 | -49 | -10 | -15 | .
Cc1cccc(CN2C(=O)NC(c3ccccc3)(c3ccccc3)C2=O)c1 | 10 | . | . | -8 | 0 | .
Cc1nnc(NC(=O)C2CC(=O)N(c3ccc4c(c3)OCCO4)C2)s1 (stereo not drawn) | 4 | . | . | -2 | -3 | .
O=C1c2ccccc2C(=O)C1c1nccc2ccccc12 | 2 | 58* | 35 | 15 | 8 | 1
CCOC(=O)c1cc2c(ccn2C)n1CC(=O)N1CCN(c2ccc(F)cc2)CC1 | 8 | 12 | -97 | -1 | 0 | 2
Cc1c(NS(=O)(=O)c2cc(NC(=O)CCN3CCCC(C)C3)ccc2Cl)c(=O)n(-c2ccccc2)n1C (stereo not drawn) | 3 | 78* | -22 | 14 | 5 | 0
CCOCCn1c(=O)c2c(nc3n2CC(C)CN3CCc2ccccc2)n(C)c1=O (stereo not drawn) | 13 | . | . | 1 | -3 | .
O=C(NCc1cc2ccccc2[nH]1)c1ccccc1F | -4 | . | . | -13 | 1 | .
CC(C)C1=Nc2cccc3cccc(c23)N1 | -1 | 53* | -71 | 15 | 15 | -6
Cc1ccsc1C1NC(=O)c2c(sc3c2CCN(C)C3)N1 (stereo not drawn) | -32 | 11 | -32 | 31 | 37* | -1
O=[N+]([O-])c1ccc2nc(-c3cccnc3)[nH]c2c1 | 8 | . | . | -5 | 1 | .
CN(Cc1ccco1)C(=O)c1ccc(S(=O)(=O)N2CCCCCC2)cc1 | 1 | . | . | 5 | 3 | .
CC(C)(C)n1nc2c(c1NC(=O)c1ccc(Cl)c([N+](=O)[O-])c1)CS(=O)(=O)C2 | -11 | . | . | 3 | 1 | .
COCCOC(=O)c1[nH]c2c(c1C)C(=O)CC(c1ccccc1)C2 (stereo not drawn) | 2 | -4 | -10 | 1 | 0 | 3
CCOC(=O)C1(Cc2ccccc2Cl)CCN(Cc2csc(C(C)=O)c2)CC1 | 4 | 6 | -19 | 4 | 3 | 0
CN1C(=O)/C(=C2\SC(=S)N(CCCCCC(=O)O)C2=O)c2ccccc21 | 9 | 113* | 96* | 4 | 8 | .
COc1ccccc1CCNC(=O)CCn1c(=O)c2cccn2c2ccc(F)cc21 | -2 | . | . | 1 | -4 | .
COC(=O)c1ccc(COc2cccc3c2CCN(Cc2ccccc2)C3=O)o1 | 9 | -8 | -2 | 0 | 0 | 0
CC(=O)NNC(=O)c1sc(=S)n2c1[nH]c(=O)c1sccc12 | 3 | 68* | -20 | 26 | 9 | -7
CCOC(=O)c1c(S(=O)(=O)NCC(=O)N2CCN(c3ccccc3)CC2)c(C)n(C)c1C | -2 | . | . | -7 | 6 | .
Cc1cc(OCc2nnc(SC(C)C(=O)O)n2-c2ccccc2)ccc1Cl (stereo not drawn) | -2 | . | . | 8 | 3 | .

Screening data deposited in PubChem BioAssay by several laboratories.
